Source: the supplement of paper PMC10849652
About 7,900 targets were measured; listed, in parts, are those with a hit and a random draw of the rest. About 0.6% of all pairs of compound and target were hits. A number with no mark means an inactive call.

Compound: Cc1nc(Nc2n[nH]c3c2CN(C(=O)N[C@H](CN(C)C)c2ccccc2)C3(C)C)c2sccc2n1
Assay: log2 fold change, soluble protein after heating vs DMSO (PISA); higher = thermal stabilisation; K562 cells, 10 uM, 30 min; active = over 0.2 and 3.5 SD of the protein, either way, in both replicates (recomputed)
Procedure, shortened: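 K562 cells at 2×10^6 cells/mL were given 10 μM compound for 30 min. Aliquots then went through 3 min of heating across 48°C-58°C, were pooled, and were extracted in PBS with 0.5% NP-40 at 4°C, and the supernatant after 21,000xg for 90 min was quantified by TMTpro 16plex LC-MS/MS with channel sums equalised. Thermal stability relative to control samples, from duplicates, is given as log2 fold change.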

Sequence of UniProt A6NHX0 (A6NHX0 whole entry, looked up): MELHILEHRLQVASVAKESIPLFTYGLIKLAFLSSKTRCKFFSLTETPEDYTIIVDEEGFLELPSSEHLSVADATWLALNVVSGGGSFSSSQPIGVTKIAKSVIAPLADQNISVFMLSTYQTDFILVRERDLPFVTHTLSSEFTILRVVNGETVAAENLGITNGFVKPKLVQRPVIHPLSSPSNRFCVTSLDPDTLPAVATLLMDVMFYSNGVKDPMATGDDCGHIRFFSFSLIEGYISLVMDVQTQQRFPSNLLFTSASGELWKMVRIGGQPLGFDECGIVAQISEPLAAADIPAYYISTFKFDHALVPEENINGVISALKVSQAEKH
Sequence of UniProt Q13057 (Q13057 whole entry, looked up): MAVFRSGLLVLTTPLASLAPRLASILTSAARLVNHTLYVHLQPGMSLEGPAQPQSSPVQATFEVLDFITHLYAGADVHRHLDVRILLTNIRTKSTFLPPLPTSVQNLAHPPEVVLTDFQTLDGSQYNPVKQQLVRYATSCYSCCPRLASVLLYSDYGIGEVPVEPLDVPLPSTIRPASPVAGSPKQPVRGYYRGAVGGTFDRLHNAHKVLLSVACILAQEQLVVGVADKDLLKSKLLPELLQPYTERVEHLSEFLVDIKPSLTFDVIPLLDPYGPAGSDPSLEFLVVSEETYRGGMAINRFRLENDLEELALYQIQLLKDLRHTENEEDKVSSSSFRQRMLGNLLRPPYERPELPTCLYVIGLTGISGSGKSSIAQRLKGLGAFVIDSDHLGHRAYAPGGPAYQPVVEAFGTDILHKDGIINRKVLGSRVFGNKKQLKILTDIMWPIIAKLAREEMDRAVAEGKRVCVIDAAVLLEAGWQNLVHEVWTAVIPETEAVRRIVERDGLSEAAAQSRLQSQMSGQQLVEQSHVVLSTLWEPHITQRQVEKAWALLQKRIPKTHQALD
Sequence of UniProt P14635 (P14635 whole entry, looked up): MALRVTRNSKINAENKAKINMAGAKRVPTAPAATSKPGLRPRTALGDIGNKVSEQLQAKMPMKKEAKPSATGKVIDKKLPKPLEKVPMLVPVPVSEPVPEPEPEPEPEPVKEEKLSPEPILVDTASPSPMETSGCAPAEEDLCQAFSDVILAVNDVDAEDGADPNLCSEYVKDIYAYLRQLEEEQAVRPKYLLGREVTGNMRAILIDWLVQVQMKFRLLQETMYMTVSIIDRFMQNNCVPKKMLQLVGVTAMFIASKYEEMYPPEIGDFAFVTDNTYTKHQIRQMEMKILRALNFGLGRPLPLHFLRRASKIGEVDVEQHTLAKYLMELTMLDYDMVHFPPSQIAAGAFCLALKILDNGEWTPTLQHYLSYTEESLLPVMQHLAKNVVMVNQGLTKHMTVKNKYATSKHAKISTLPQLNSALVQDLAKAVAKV
Sequence of UniProt P21964 (P21964 whole entry, looked up): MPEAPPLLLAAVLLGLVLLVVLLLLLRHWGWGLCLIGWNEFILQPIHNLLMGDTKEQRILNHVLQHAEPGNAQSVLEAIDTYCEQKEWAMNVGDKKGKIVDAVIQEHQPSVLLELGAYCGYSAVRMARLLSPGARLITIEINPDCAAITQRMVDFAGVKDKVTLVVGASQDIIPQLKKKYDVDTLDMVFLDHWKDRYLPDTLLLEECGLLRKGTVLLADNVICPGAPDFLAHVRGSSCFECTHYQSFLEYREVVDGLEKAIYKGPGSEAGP
Sequence of UniProt Q9NYV4 (Q9NYV4 whole entry, looked up): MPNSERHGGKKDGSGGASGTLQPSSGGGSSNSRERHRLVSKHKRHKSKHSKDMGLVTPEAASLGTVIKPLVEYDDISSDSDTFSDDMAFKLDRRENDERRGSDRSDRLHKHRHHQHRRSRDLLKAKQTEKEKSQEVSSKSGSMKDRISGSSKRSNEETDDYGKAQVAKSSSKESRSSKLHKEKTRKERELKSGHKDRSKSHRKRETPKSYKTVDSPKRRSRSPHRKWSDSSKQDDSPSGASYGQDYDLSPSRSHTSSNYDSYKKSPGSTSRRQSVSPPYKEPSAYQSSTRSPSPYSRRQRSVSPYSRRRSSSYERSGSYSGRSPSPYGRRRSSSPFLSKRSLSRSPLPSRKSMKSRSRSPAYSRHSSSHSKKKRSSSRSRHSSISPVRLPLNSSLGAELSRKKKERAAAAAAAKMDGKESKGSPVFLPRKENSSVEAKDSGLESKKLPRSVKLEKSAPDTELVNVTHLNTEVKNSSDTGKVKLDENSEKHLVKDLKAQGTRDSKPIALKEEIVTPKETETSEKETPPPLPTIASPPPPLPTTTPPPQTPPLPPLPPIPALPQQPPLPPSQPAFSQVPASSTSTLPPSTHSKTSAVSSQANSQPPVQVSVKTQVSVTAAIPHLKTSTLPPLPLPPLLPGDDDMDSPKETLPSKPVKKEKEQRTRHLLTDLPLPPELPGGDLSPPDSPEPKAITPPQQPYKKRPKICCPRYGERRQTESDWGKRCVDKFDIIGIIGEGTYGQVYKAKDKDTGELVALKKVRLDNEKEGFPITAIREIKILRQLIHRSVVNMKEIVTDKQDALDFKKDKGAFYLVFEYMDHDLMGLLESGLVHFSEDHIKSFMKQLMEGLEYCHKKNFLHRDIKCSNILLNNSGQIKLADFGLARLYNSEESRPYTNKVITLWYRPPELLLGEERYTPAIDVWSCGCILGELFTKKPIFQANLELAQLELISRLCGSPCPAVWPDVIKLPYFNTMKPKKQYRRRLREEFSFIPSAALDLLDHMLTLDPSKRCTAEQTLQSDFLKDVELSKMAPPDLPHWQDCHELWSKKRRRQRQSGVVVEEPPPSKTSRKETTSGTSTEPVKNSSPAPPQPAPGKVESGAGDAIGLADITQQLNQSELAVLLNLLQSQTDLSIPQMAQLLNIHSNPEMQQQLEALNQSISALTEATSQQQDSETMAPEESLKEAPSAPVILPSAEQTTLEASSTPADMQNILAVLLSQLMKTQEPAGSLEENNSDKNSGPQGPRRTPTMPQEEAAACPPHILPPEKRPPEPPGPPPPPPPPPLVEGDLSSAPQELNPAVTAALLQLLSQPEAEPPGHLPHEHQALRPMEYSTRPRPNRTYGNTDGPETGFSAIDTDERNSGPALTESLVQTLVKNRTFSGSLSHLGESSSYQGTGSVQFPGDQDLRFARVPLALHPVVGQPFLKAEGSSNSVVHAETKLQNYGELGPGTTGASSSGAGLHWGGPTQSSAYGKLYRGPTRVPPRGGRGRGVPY
Sequence of UniProt O75794 (O75794 whole entry, looked up): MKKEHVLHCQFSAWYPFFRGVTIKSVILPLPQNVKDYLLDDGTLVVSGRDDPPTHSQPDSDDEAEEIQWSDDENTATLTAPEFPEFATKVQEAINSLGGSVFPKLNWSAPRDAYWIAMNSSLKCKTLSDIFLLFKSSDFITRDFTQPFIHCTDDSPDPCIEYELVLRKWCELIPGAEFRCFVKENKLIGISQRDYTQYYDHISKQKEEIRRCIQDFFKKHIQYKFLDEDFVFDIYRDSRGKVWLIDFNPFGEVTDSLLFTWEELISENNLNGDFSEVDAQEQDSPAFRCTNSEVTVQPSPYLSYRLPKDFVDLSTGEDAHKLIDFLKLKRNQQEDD
Sequence of UniProt P09497 (P09497 whole entry, looked up): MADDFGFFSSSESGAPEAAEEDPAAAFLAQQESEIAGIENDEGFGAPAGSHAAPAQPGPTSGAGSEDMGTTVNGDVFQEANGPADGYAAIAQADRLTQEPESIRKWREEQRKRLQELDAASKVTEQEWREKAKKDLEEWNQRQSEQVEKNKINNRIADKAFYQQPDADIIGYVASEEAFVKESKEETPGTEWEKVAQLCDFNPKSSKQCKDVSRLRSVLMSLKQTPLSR
Sequence of UniProt P48509 (P48509 whole entry, looked up): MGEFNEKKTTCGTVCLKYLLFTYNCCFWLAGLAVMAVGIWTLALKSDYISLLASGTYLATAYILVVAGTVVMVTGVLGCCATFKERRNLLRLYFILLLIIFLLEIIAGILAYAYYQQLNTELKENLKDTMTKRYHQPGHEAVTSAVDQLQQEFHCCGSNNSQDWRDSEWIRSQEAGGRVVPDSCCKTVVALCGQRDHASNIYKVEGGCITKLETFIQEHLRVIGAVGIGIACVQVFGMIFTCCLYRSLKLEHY
Sequence of UniProt P51790 (P51790 whole entry, looked up): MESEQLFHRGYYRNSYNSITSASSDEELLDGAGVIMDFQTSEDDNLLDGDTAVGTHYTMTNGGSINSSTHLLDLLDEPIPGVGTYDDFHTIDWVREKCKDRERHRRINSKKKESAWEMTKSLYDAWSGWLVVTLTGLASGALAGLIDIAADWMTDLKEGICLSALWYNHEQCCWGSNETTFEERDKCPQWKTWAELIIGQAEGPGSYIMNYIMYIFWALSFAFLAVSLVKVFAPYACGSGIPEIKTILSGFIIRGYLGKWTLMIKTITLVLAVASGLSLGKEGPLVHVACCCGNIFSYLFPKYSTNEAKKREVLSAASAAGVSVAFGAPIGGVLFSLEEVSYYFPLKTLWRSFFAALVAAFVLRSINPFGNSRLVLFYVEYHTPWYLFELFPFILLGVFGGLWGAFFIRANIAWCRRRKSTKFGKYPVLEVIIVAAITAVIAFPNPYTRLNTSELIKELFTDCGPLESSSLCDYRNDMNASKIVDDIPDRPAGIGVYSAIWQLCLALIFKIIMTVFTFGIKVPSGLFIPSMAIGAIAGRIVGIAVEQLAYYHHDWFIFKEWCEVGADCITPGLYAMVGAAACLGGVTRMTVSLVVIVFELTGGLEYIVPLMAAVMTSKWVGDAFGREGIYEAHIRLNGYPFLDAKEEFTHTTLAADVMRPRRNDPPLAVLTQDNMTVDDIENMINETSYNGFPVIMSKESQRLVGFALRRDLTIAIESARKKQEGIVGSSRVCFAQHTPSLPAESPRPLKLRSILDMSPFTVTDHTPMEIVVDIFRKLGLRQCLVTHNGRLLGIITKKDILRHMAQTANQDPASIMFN
Sequence of UniProt O15182 (O15182 whole entry, looked up): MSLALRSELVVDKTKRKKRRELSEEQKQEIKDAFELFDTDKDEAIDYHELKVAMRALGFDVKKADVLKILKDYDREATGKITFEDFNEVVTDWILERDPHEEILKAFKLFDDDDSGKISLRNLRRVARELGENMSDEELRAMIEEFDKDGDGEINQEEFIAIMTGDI

Target	log2 fold change
C9orf72 (UniProt Q96LT7)	0.073
CDK13 (UniProt Q14004)	-0.149
CTBS (UniProt Q01459)	-0.007
CCNB1 (UniProt P14635)	-0.156
COMT (UniProt P21964)	0.119
CEPT1 (UniProt Q9Y6K0)	0.156
COPS4 (UniProt Q9BT78)	-0.01
COASY isoform 2 (UniProt Q13057)	0.001
CNOT1 (UniProt A5YKK6)	-0.058
CETN3 (UniProt O15182)	0.04
CPSF6 isoform 2 (UniProt Q16630)	-1.43 (active)
CASTOR2 (UniProt A6NHX0)	0.02
CASC3 (UniProt O15234)	0.481 (active)
CLUH, A0A494C0R8	0.015
CLTB (UniProt P09497)	0.024
CLCN3 isoform 2 (UniProt P51790)	0.034
CDC123 (UniProt O75794)	0.079
CD55 isoform 7 (UniProt P08174)	0.027

Target	log2 fold change
CLUH (UniProt O75153)	0.108
CSNK1A1 (UniProt P48729)	-0.008
CNTN4 (UniProt Q8IWV2)	0.01
CDC42BPA isoform 6 (UniProt Q5VT25)	-0.682 (active)
CDK5RAP1 (UniProt Q96SZ6)	-0.008
CASP10 isoform 4 (UniProt Q92851)	-0.103
CPT2 (UniProt P23786)	-0.003
CBX1 (UniProt P83916)	-0.089
CD151 (UniProt P48509)	0.157
CS (UniProt O75390)	-0.051
CSTF3 (UniProt Q12996)	0.176
CAD (UniProt P27708)	-0.008
CCAR2 isoform 2 (UniProt Q8N163)	-0.023
COX5A (UniProt P20674)	-0.023
CDK12 (UniProt Q9NYV4)	-0.631 (active)
CHCHD2 (UniProt Q9Y6H1)	0.029
CALB1 (UniProt P05937)	0.025
